Reference: PubChem BioAssay AID624047 (National Center for Advancing Translational Sciences (NCATS), 2012)
A number with no mark means an inactive call. Active and inactive are the calls of the source. Calls come from the whole dose curve; as a rule, active = well fitted inhibition curve with a large enough effect; inactive = flat fitted curve, though single readings scatter.

Molecular target: Dual specificity protein kinase CLK1 (Homo sapiens) (UniProt P49759)
Assay: Reaction Biology data for inhibitors of CLK1: Probe SAR
Conditions: Reaction Biology CLK1 kinase assay, 10 uM ATP; series mostly up to 10 µM; activity change, negative = inhibition: at the top concentration
Text: Alternative splicing of pre-mRNAs plays a major role in the regulation of eukaryotic gene expression. Alternative splicing is now thought to be one of the primary reasons for the complexity of higher organisms leading to an average of three protein isoforms per gene. Aberrant splicing can lead to a number of diseases and is known to play a role in rare genetic diseases such as progeria syndrome. Hutchinson-Gilford Progeria Syndrome (HGPS) is a pediatric premature aging disease caused by a spontaneous mutation in the lamin A/C (LMNA) gene due to a single point mutation in the lamin A gene effecting 1 in 4 million people. To identify both specific splicing modulators of the lamin A gene as well as general splicing modulators, a cell-based HTS assay was developed using a minigene reporter system (AIDs, 1459 & 1487). […] This AID summarizes the characterization of lead compounds in Clk1. NIH Molecular Libraries Probe Production Centers Network [MLPCN] NIH Chemical Genomics Center [NCGC] MLPCN Grant: MH084827 Assay Submitter (PI): Tom Misteli
Compound IC50s were determined at Reaction Biology (http://www.reactionbiology.com) with ten concentration points starting at 10 uM in the assay using a 3-fold dilution series. The control compound staurosporine was also tested in the 10-dose IC50 mode with the same 3-fold serial dilution, again starting at 10 uM. All kinase reactions were performed using 10 uM ATP in the assay. 100% activity was taken from kinase reactions with DMSO alone (the vehicle used for compound stock solutions).

Sequence of Dual specificity protein kinase CLK1 (Homo sapiens) (P49759 whole entry, looked up): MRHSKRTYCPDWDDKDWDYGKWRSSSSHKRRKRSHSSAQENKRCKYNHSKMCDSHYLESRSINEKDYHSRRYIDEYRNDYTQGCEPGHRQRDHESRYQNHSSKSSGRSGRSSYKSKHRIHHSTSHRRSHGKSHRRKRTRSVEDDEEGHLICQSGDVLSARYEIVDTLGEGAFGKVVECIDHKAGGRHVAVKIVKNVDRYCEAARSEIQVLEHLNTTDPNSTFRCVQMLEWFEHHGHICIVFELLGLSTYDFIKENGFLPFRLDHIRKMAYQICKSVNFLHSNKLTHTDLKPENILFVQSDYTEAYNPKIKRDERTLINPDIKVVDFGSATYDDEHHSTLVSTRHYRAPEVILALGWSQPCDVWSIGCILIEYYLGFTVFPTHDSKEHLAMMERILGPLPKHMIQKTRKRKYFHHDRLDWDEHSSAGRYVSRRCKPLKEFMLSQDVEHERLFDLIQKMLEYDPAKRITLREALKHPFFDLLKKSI

**Q.** Which “activity change, negative = inhibition” value does the source give for `Clc1ccc(CNc2ccnc(-c3ccc4c(c3)OCO4)n2)cc1Cl` here?
**A.** -25.3%

**Q.** How did the Potency turn out when `c1cc(-c2ccc3c(c2)OCO3)nc(Nc2ccc3c(c2)OCO3)n1` was run?
**A.** 180 nM (active)

**Q.** Which Potency does the source give for `c1cncc(CNc2ccnc(-c3ccc4cn[nH]c4c3)n2)c1` here?
**A.** 1600 nM (active)

**Q.** Which Potency does the source give for `c1cncc(CNc2ccnc(-c3ccc4[nH]ncc4c3)n2)c1` here?
**A.** 964 nM (active)

**Q.** For `Clc1ccc(CNc2nccc(-c3ccc4c(c3)OCO4)n2)cc1Cl`, which Potency is on record?
**A.** 8.3 nM (active)

**Q.** For `COc1ccc(-c2ccnc(NCc3ccc(Cl)cc3)n2)cc1`, which Potency is on record?
**A.** 277 nM (active)

**Q.** Which Potency does the source give for `Clc1cc(Cl)cc(CNc2nccc(-c3ccc4c(c3)OCO4)n2)c1` here?
**A.** 1.9 nM (active)

**Q.** With `COc1ccc(-c2ccnc(NCc3ccc(Cl)c(Cl)c3)n2)cc1` as the compound, how does the Potency read?
**A.** 76.5 nM (active)

**Q.** How did the Potency turn out when `c1cncc(CNc2nccc(-c3ccc4[nH]ncc4c3)n2)c1` was run?
**A.** 72.8 nM (active)

**Q.** Which “activity change, negative = inhibition” value does the source give for `COc1ccc(-c2ccnc(NCc3ccc(Cl)c(Cl)c3)n2)cc1OC` here?
**A.** -39.5%

**Q.** `O=[N+]([O-])c1cc(Nc2nccc(-c3ccc4c(c3)OCO4)n2)cc(C(F)(F)F)c1` was tested. Which Potency did it give?
**A.** 32.3 nM (active)

**Q.** How did the Potency turn out when `Clc1ccc(CNc2ncncc2-c2ccc3c(c2)OCO3)cc1Cl` was run?
**A.** 626 nM (active)

**Q.** Which Potency does the source give for `c1nc(NCC2CCCO2)c2cc(-c3ccc4c(c3)OCO4)ccc2n1` (stereo not drawn) here?
**A.** 52.8 nM (active)

**Q.** With `Clc1ccc(CNc2nccc(-c3ccc4[nH]ncc4c3)n2)cc1Cl` as the compound, how does the Potency read?
**A.** 41.5 nM (active)

**Q.** How did the Potency turn out when `COc1cccc(-c2ccnc(NCc3ccc(Cl)c(Cl)c3)n2)c1` was run?
**A.** 5460 nM (active)

**Q.** How did the Potency turn out when `Cc1c(-c2ccnc(NCc3cccnc3)n2)sc(=O)n1C` was run?
**A.** 44.9 nM (active)

**Q.** Which Potency does the source give for `Clc1ccc(CNc2nccc(-c3ccc4c(c3)OCCO4)n2)cc1Cl` here?
**A.** 15.8 nM (active)

**Q.** How did the Potency turn out when `FC(F)(F)c1cccc(Nc2nccc(-c3ccc4c(c3)OCO4)n2)c1` was run?
**A.** 33.6 nM (active)

**Q.** How did the Potency turn out when `c1cncc(CNc2ncncc2-c2ccc3c(c2)OCO3)c1` was run?
**A.** 4800 nM (active)

**Q.** With `COc1cccc(-c2ccnc(NCc3ccc(Cl)cc3)n2)c1` as the compound, how does the “activity change, negative = inhibition” value read?
**A.** -49.7%

**Q.** How did the Potency turn out when `c1cncc(CNc2nccc(-c3ccc4c(c3)OCO4)n2)c1` was run?
**A.** 11.3 nM (active)

**Q.** Which Potency does the source give for `Cc1nc(CN(C)c2ncnc3ccc(-c4ccc5c(c4)OCO5)cc23)cs1` here?
**A.** 9.3 nM (active)

**Q.** `Cc1c(-c2ccnc(NCc3ccc(Cl)cc3)n2)sc(=O)n1C` was tested. Which Potency did it give?
**A.** 74.8 nM (active)

**Q.** Which Potency does the source give for `Clc1ccc(Nc2nccc(-c3ccc4c(c3)OCO4)n2)cc1` here?
**A.** 1260 nM (active)

**Q.** How did the Potency turn out when `Clc1ccc(CNc2nccc(-c3ccc4cn[nH]c4c3)n2)cc1Cl` was run?
**A.** 183 nM (active)

**Q.** Which Potency does the source give for `Brc1cc(Br)cc(CNc2nccc(-c3ccc4c(c3)OCO4)n2)c1` here?
**A.** 13 nM (active)

**Q.** `Cc1nc(CNc2ncnc3ccc(-c4ccc5c(c4)OCO5)cc23)cs1` was tested. Which Potency did it give?
**A.** 30.4 nM (active)

**Q.** For `Cc1nc(CN(C)c2ncnc3ccc(-c4ccc5[nH]ncc5c4)cc23)cs1`, which Potency is on record?
**A.** 47.5 nM (active)

**Q.** For `Clc1ccc(CNc2ncncc2-c2ccc3c(c2)OCO3)cc1`, which Potency is on record?
**A.** 2370 nM (active)

**Q.** How did the Potency turn out when `FC(F)(F)c1cc(Br)cc(Nc2nccc(-c3ccc4c(c3)OCO4)n2)c1` was run?
**A.** 102 nM (active)

**Q.** Which Potency does the source give for `Brc1ccc(CNc2nccc(-c3ccc4c(c3)OCO4)n2)cc1Br` here?
**A.** 24.1 nM (active)

**Q.** `Clc1cc(Cl)cc(CNc2ncncc2-c2ccc3c(c2)OCO3)c1` was tested. Which Potency did it give?
**A.** 68.4 nM (active)

**Q.** For `Clc1ccc(CNc2ccnc(-c3ccc4[nH]ncc4c3)n2)cc1Cl`, which Potency is on record?
**A.** 1780 nM (active)
